Bioassay records: PubChem, National Center for Advancing Translational Sciences (NCATS)
LmPK inhibitor – LmPK (Leishmania mexicana) enzyme inhibition; Q27686; purified LmPK, Kinase-Glo ATP luminescence, 1 h; Potency, µM (highest dose often 57.5 µM), for the others: at the highest dose activity change, negative = inhibition, usual class: inhibitors; hit rate 0.37% among 290,000; AID 1721; note: potency is the fitted concentration of half-maximal effect; % is set by controls: 0 for no effect and ±100 for the full control effect
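Pyruvate kinase activity monitored as ATP production (luciferase luminescence). Conditions: 0.1 nM enzyme, 0.5 mM PEP, 0.1 mM ADP, 1 h, RT; normalized against uninhibited and no-enzyme wells.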
Shiga toxin inh – blocks Shiga toxin action in Vero cells | Vero cells, Shiga toxin protein synthesis inhibition reporter | inhibition, % at 38.7 µM | hit rate 9.2% among 290,000 | AID 2315; in the data active = inhibition mostly above about 28%, no sharp cut-off; inactive = mostly below about 43%; note: 0% is about no effect
RE007 growth inh – less growth of the S. pombe RE007 Vpr strain; S. pombe RE007 Vpr strain, BacTiter-Glo ATP luminescence, 24 h; Potency, µM (highest dose often 92.2 µM), inactives show at the top dose activity change, negative = less growth, actives largely listed as inhibitors; hit rate 0.21% among 360,000; AID 651644; active = well fitted falling curve with a large enough effect; inconclusive = small, poorly fitted or top-dose-only effect; inactive = no such curve, though single readings can be large or run the other way; note: potency is the fitted concentration of half-maximal effect; % is set by controls: 0 for no effect and ±100 for the full control effect; nearly all actives have a fitted effect of over 50% in size
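Fission yeast strain RE007, carrying one chromosomally integrated HIV-1 vpr copy, was seeded at OD 0.01 in PMG+AL medium with 23 nL pinned compound. After 24 h at 30 °C and 99% humidity, viability was read by BacTiter-Glo luminescence.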
Giardia FBPA inh – blocks Giardia fructose-bisphosphate aldolase activity; A8B2U2; purified Giardia FBPA; Potency, µM (doses to about 59.6 µM), for inactives: at the highest dose activity, negative = inhibition, hits mostly inhibitors; hit rate 0.71% among 290,000; AID 2451; note: potency is the fitted concentration of half-maximal effect; % is set by controls: 0 for no effect and ±100 for the full control effect; nearly all actives have a fitted effect of over 55% in size
Target sequence (A8B2U2 whole entry, looked up): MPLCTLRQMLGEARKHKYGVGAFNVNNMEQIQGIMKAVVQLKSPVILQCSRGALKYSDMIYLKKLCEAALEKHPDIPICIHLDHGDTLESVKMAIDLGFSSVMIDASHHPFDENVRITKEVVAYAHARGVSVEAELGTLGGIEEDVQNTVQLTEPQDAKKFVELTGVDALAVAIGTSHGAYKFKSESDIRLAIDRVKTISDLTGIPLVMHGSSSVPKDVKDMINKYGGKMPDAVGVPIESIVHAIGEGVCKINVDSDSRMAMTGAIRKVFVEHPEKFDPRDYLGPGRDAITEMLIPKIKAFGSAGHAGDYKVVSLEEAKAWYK
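40 nM FBPA preincubated 10 min at RT with compound (up to 57.5 uM final), then substrate plus GAPDH/TPI/NAD/arsenate coupling and diaphorase/resazurin added. Fluorescence read after 20 min at RT, 525/598 nm.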
Tb PYK inh – inhibitors of Trypanosoma brucei pyruvate kinase; Q57TT1; TbPYK enzyme, Kinase-Glo Plus ATP luminescence, 45 min; Potency, µM (top dose mostly 76.8 µM), without a hit: at the highest dose activity, negative = inhibition, hits mostly inhibitors; hit rate 0.12% among 410,000; note: potency is the fitted concentration of half-maximal effect; % is set by controls: 0 for no effect and ±100 for the full control effect; nearly all actives have a fitted effect of over 50% in size
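Activity of T. brucei pyruvate kinase was followed by Kinase-Glo Plus luminescence after the enzyme reacted 45 min at room temperature with 130 uM ADP (final) and substrate. Test compounds were added before ADP at multiple concentrations.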
CHX counter – counter-screen hit for Shiga toxin inhibitors, cycloheximide; cell reporter, cycloheximide protein synthesis inhibition counterscreen; max response, %; hit rate 12% among 300,000; in the data active = max response mostly above about 13%, no sharp cut-off; inactive = mostly below about 14%; note: read at 38.3 µM for the half of the compounds with a filed dose; 0% is about no effect
* hit, by the source's call; ? = inconclusive; . = no result shown; + = active, no number; [ ] = dose if it differs, or a comment. The sample as a whole holds a higher share of hits than the screen did. Unless noted, calls come from the whole dose curve; as a rule, active = well fitted curve in the direction sought with a large enough effect; inconclusive = small, poorly fitted or top-dose-only effect, or another doubt; inactive = no such curve, though single readings can be large; an effect the other way counts as inactive or inconclusive.

SMILES	LmPK inhibitor	Shiga toxin inh	RE007 growth inh	Giardia FBPA inh	Tb PYK inh	CHX counter
c1coc(C2Nc3ccccc3-c3nc4ccccc4n32)c1 (configuration not stated)	-15%	63*	7%	-6%	0%	31*
COc1ccc(-c2cn(Cc3ccc(C(=O)c4ccccc4)cc3)nn2)cc1	0%	62*	19%	-2%	4%	43*
COc1ccc(CNC(=O)c2cc(C)nc3c2c(C)nn3-c2cccc(Cl)c2C)cc1	.	.	.	.	3%	.
CCN1/C(=C\C(=S)Nc2ccccc2)Sc2ccccc21	-1%	56*	2%	-9%	-20%	31*
Cc1cccc(N/C(=N/S(=O)(=O)c2ccccc2)c2ccccc2)n1	1%	50	-9%	-13%	-1%	15*
COc1cc2c(cc1OC)n(Cc1cccc(C(F)(F)F)c1)c(=O)n1nc(-c3ccccc3)nc21	.	.	.	.	-7%	.
Cc1cc(C(=O)COC(=O)c2ccc(N)c([N+](=O)[O-])c2)c(C)n1Cc1ccc2c(c1)OCO2	1%	-7	-2%	-7%	4%	1
CC(=O)/C=C/c1ccc2ccccc2n1	-27%	28	25µM*	.	-6%	22*
N#C/C(=C\c1cn(Cc2ccccc2)c2ccccc12)C(=O)NCc1ccco1	2%	35	1%	2%	-9%	29*
CCC(C)c1ccc(NC(=O)C2CCCN(c3ncccn3)C2)cc1 (configuration not stated)	10%	50*	18%[3.69 µM]	-19%	.	33*
CCOC(=O)c1ccc(NC(=O)CCCn2c(=O)c3cccn3c3cccnc32)cc1	.	.	.	.	-2%	.
CCCOc1ccc(C(=O)NCC2OCCc3ccccc32)cc1 (configuration not stated)	.	.	.	.	-5%	.
COc1ccc(NC(=O)c2ccccc2NC(=O)c2ccccc2)cc1	-5%	-4	.	-8%	-1%	13
CCC1C/C(=C\c2cccnc2)C(=O)/C(=C/c2cccnc2)C1 (configuration not stated)	4%	-3	?	2%	8%	38*
Cc1ccc(S(=O)(=O)N2CCCc3cc(NC(=O)c4ccccc4Cl)ccc32)cc1	.	.	.	.	2%	.
C=CCOC(=O)N[C@@H](CC(C)C)/C(C(=O)OC)=C(\C)NCc1ccccc1	.	.	.	-3%	.	.
O=C(COc1ccccc1)N/N=C/c1ccc([N+](=O)[O-])o1	-5%	9	-13%	-8%	-4%	11*
COc1ccccc1CCNC(=O)C(=O)NCC(c1ccco1)S(=O)(=O)c1ccc(C)cc1 (configuration not stated)	.	.	.	.	3%	.
O=C(Nc1ccc(N2CCCCC2)cc1)C(Cl)c1ccccc1 (configuration not stated)	-10%	84	1%	-10%	-5%	46*
COc1ccc(-n2nc3cc(C)c(N)cc3n2)cc1Cl	-2%	39*	-16%	?	-9%	40*
O=C(CSc1ncn(-c2ccccc2)n1)N1CCc2ccccc21	4%	-7	-7%	-18%	-14%	-2
CCCCc1nc2cc(Cl)ccc2o1	-2%	-5	5%	0%	-3%	-2
CN(CC(=O)N1CCc2ccccc21)S(=O)(=O)c1cccs1	2%	99*	-9%	-3%	-6%	61*
CCN(C(=O)Cn1cnc2c1c(=O)n(C)c(=O)n2C)c1ccccc1C	.	.	.	.	2%	.
COc1ccc(CCc2nnc(CCC(=O)NCc3cc(C(C)C)no3)o2)cc1	-15%	80*	-9%	1%	-2%	35*
CCc1nnc(NC(=O)c2nc(S(=O)(=O)Cc3ccccc3)ncc2Cl)s1	-9%	114*	10%	.	-8%	75*
CCCCOC(=O)c1ccc(NC(=O)c2csnn2)cc1	.	.	.	.	-1%	.
